Measured values from PubChem BioAssay (Tox21).
Inconclusive results are not listed. Entries that show only a call come without a potency. Activity calls are given as the source filed them. Unless noted, the call rests on the fitted dose curve.

Experiments:
[1] = Nuclear factor erythroid 2-related factor 2/antioxidant responsive element (Nrf2/ARE) small molecule agonists: qHTS cell viability counter screen in human keratinocytes (AID 1919968; active means well fitted curve in the direction sought with a large enough effect in the repeat runs; an effect the other way counts as inactive or inconclusive; further: nearly all actives have a fitted effect of over 55% in size)
Method in brief: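 HaCaT ARE reporter line, 1,500 cells/well; 5 h settle, 37 C/5% CO2; cpd in DMSO pinned; 23 h exposure; CellTiter-Fluor, 1 h; fluorescence.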

[2] = Nuclear factor erythroid 2-related factor 2/antioxidant responsive element (Nrf2/ARE) small molecule agonists: luciferase reporter gene qHTS assay in human keratinocytes (AID 1919969); further: nearly all actives have a fitted effect of over 35% in size
[3] = molecular target: Gonadotropin-releasing hormone receptor (Homo sapiens) (UniProt P30968); assay: Human gonadotropin-releasing hormone receptor (GnRHR) small molecule agonists, calcium flux assay in GnRHR-HEK293 cells (AID 1920063); further: nearly all actives have a fitted effect of over 35% in size
Sequence of Gonadotropin-releasing hormone receptor (Homo sapiens) (P30968 whole entry, looked up): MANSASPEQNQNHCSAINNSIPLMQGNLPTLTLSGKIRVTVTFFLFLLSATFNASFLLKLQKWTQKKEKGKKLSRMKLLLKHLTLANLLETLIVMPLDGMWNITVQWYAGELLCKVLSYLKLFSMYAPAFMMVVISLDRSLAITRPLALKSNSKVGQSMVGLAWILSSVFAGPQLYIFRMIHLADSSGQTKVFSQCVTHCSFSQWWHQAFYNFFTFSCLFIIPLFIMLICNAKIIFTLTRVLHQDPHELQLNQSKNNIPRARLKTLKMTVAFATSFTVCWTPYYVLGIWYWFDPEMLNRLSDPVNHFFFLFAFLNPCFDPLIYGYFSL
Method in brief: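 GnRHR-HEK293, 1500 cells/well, 18 h 37 C/5% CO2; Ca dye 1 h 37 C; cpd pinned (DMSO), agonist mode; kinetic FL 480/540, 3 min, 1 s reads; 15 conc, n=3.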

[4] = molecular target: KiSS-1 receptor (Homo sapiens) (UniProt Q969F8); assay: Human kisspeptin (KISS1R) small molecule agonists, calcium flux assay in KISS1R-HEK293 cells (AID 1920064; active means well fitted curve in the direction sought with a large enough effect in the repeat runs; an effect the other way counts as inactive or inconclusive)
Sequence of KiSS-1 receptor (Homo sapiens) (Q969F8 whole entry, looked up): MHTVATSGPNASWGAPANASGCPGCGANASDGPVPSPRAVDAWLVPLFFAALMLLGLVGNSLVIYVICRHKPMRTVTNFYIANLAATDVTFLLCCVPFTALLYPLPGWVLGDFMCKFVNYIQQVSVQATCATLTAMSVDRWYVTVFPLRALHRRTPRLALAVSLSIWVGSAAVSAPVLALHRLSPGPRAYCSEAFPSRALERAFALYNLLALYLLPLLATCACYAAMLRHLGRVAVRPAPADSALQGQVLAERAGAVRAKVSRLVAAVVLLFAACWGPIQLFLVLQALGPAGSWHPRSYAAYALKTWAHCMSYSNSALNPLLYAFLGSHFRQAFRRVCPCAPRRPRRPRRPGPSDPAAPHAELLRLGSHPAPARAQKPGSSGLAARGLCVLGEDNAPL
Method in brief: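 Stable human KISS1R HEK293 line; 18 h plating, 37 C/5% CO2; calcium dye 1 h 37 C; compound pin transfer; kinetic fluorescence Ex/Em 480/540, 3 min.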

[5] = G protein-coupled receptor (GPCR) small molecule agonists, calcium flux assay: HEK293 wild type cell line counter screen (AID 1920065)
Method in brief: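 Kinetic fluorescence at Ex/Em 480/540, recorded every second over 3 min, served as the read-out after compound addition. Each compound was tested at 15 concentrations in triplicate on cells pre-loaded with calcium dye for 1 h.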

[6] = p53 small molecule agonists, cell-based qHTS assay with human liver microsomes (AID 1963577);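 further: p53 response element beta-lactamase reporter cells with liver microsomes plus NADPH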
Method in brief: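 Metabolically competent format: test substances, human liver microsomes and NADPH (both 0.5 mg/mL final) incubated with p53RE-bla cells 16 h at 37 C. Beta-lactamase reporter signal then quantified by fluorescence.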

[7] = p53 small molecule agonists, cell-based qHTS assay with rat liver microsomes (AID 1963578)
Method in brief: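 Each plate received p53RE-bla cells, then compound, then rat liver microsomes and NADPH (both 0.5 mg/mL final). Plates were held 16 h at 37 C, and beta-lactamase activity was detected with LiveBLAzer over 2 h.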

[8] = p53 small molecule agonists, cell-based qHTS assay with human liver microsomes: qHTS cell viability counter screen (AID 1963579); further: nearly all actives have a fitted effect of over 45% in size
Method in brief: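 Tox21 library compounds, delivered from DMSO stocks, were tested on p53RE-bla cells together with 0.5 mg/mL human liver microsomes and 0.5 mg/mL NADPH (final) over 16 h at 37 C; CellTiter-Glo luminescence served as the cytotoxicity measure.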

[9] = p53 small molecule agonists, cell-based qHTS assay with rat liver microsomes: qHTS cell viability counter screen (AID 1963580); further: nearly all actives have a fitted effect of over 45% in size
Method in brief: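 p53RE-bla HCT-116 cells were exposed 16 h at 37 C to compounds with rat liver microsomes (0.5 mg/mL) and NADPH (0.5 mg/mL). Viability was measured in the same wells as ATP content by CellTiter-Glo luminescence.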

[10] = p53 small molecule agonists, cell-based qHTS assay: qHTS cell viability counter screen (AID 1963581); further: nearly all actives have a fitted effect of over 45% in size
Method in brief: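 HCT-116 p53RE-bla cells, 4,000/well, plated 5 h before compound pin transfer; 16 h at 37 C; bla substrate 2 h RT; then CellTiter-Glo, 30 min RT, luminescence.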

[11] = p53 small molecule agonists, cell-based qHTS assay (AID 1963582; active means well fitted activation curve with a large enough effect in the signal ratio in the repeat runs, not every such curve was filed as active; the % refers to the signal ratio)
Method in brief: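 Reporter line: p53RE-bla. Pre-incubation 5 h, 37 C, 5% CO2; compound (DMSO, pin tool) 16 h, 37 C; B/G FRET substrate 2 h RT; fluorescence intensity read.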

[12] = molecular target: 5-hydroxytryptamine receptor 2A (Homo sapiens) (UniProt P28223); assay: 5-hydroxytryptamine receptor 2A (HTR2A) small molecule agonists, cell-based qHTS assay (AID 1963587); further: nearly all actives have a fitted effect of over 30% in size
Sequence of 5-hydroxytryptamine receptor 2A (Homo sapiens) (P28223 whole entry, looked up): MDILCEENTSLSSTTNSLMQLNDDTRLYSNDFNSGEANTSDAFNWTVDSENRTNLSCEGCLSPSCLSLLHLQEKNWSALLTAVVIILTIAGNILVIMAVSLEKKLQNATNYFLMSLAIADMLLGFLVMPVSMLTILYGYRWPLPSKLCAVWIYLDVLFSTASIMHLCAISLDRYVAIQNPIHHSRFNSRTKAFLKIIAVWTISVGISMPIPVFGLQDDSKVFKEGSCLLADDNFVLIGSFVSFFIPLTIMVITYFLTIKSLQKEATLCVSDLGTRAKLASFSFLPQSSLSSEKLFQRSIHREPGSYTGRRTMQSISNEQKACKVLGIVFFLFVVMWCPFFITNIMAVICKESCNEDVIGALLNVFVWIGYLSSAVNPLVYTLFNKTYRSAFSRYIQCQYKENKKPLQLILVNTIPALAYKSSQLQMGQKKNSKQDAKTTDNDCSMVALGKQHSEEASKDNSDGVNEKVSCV
Method in brief: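 CHO cells stably expressing human HTR2A, plated 18 h, loaded with calcium dye 1 h at 37 C. Agonist mode: compounds added and intracellular calcium fluorescence recorded kinetically for 2 min at 1 sec intervals.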

[13] = molecular target: Muscarinic acetylcholine receptor M1 (Homo sapiens) (UniProt P11229); assay: Cholinergic receptor muscarinic 1 (CHRM1) small molecule antagonists, cell-based qHTS assay (AID 1963588); further: nearly all actives have a fitted effect of over 40% in size; further: potency means the concentration at half of the fitted maximal effect
Sequence of Muscarinic acetylcholine receptor M1 (Homo sapiens) (P11229 whole entry, looked up): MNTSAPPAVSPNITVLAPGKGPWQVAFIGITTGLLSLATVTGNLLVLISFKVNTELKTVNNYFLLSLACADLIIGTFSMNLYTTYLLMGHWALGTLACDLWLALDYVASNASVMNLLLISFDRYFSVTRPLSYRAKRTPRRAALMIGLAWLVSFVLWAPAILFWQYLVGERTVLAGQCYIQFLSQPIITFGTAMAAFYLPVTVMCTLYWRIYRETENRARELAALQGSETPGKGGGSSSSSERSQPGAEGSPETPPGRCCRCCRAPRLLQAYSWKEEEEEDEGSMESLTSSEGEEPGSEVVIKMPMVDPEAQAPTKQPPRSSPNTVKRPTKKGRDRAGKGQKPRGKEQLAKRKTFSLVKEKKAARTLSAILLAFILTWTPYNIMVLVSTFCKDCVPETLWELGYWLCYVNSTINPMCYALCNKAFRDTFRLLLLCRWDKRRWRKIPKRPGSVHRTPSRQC
Method in brief: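 CHRM1-CHO calcium-flux assay, antagonist mode. Cells were seeded 18 h, dye-loaded 1 h at 37 C and given compound for 5 min at RT, then acetylcholine was added at 50nM. FDSS fluorescence was read 3 min; 15 concentrations, three runs.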

[14] = molecular target: Muscarinic acetylcholine receptor M1 (Homo sapiens) (UniProt P11229); assay: Cholinergic receptor muscarinic 1 (CHRM1) small molecule agonists, cell-based qHTS assay (AID 1963589); further: nearly all actives have a fitted effect of over 35% in size
Method in brief: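 Human M1 in stable CHO line; 18 h plating, 1 h dye load 37 C; cpd added (agonist mode); Ca2+ fluorescence kinetic read, 1 s intervals; 15 conc, 3 runs.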

[15] = cAMP Responsive Elements (CRE) small molecule agonists, cell-based qHTS assay (AID 1963590)
Method in brief: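 HEK 293T CRE-bla, 2,000 cells/well, 18 h preincubation 37 C/5% CO2; cpds (DMSO) pinned, 3 h; LiveBLAzer B/G FRET substrate, 2 h RT.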

[16] = cAMP Responsive Elements (CRE) small molecule antagonists, cell-based qHTS assay (AID 1963591; active means well fitted inhibition curve with a large enough effect in the signal ratio in the repeat runs, not every such curve was filed as active; the % refers to the signal ratio)
Method in brief: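 Beta-lactamase reporter read by FRET substrate (LiveBLAzer B/G) after 2 h at room temperature. CRE-bla HEK293T cells had received compound plus 0.25 uM (final) NKH477 for 3 h at 37 °C.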

[17] = molecular target: Beta-2 adrenergic receptor (Homo sapiens) (UniProt P07550); assay: Adrenergic beta2 receptor (ADRB2) small molecule antagonists, cell-based qHTS assay (AID 1963592); further: series mostly up to about 92 µM; nearly all actives have a fitted effect of over 50% in size
Sequence of Beta-2 adrenergic receptor (Homo sapiens) (P07550 whole entry, looked up): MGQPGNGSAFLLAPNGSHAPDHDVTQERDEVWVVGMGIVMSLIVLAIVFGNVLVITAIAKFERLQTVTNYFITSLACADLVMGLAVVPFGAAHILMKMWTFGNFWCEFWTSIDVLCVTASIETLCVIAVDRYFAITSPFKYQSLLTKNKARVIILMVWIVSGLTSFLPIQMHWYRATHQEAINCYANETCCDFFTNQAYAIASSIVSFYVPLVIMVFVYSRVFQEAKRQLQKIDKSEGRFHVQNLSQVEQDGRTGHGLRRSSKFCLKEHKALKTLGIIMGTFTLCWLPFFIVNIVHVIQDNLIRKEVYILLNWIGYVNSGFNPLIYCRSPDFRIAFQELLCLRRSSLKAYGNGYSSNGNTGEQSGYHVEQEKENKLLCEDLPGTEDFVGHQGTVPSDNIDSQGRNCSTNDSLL
Method in brief: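 Cells (CHO, stable ADRB2 overexpression) incubated 18-20hr at 37C; compounds added from DMSO; agonist mix (1nM isoproterenol, 100uM IBMX, 25uM Ro-20-1724) added; 0.5hr RT; d2-cAMP and anti-cAMP-cryptate added; 1hr RT; 665/615 nm read.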

[18] = molecular target: D(2) dopamine receptor (Homo sapiens) (UniProt P14416); assay: Dopamine D2 receptor (DRD2) small molecule agonists, cell-based qHTS assay (AID 1963594); further: nearly all actives have a fitted effect of over 35% in size
Sequence of D(2) dopamine receptor (Homo sapiens) (P14416 whole entry, looked up): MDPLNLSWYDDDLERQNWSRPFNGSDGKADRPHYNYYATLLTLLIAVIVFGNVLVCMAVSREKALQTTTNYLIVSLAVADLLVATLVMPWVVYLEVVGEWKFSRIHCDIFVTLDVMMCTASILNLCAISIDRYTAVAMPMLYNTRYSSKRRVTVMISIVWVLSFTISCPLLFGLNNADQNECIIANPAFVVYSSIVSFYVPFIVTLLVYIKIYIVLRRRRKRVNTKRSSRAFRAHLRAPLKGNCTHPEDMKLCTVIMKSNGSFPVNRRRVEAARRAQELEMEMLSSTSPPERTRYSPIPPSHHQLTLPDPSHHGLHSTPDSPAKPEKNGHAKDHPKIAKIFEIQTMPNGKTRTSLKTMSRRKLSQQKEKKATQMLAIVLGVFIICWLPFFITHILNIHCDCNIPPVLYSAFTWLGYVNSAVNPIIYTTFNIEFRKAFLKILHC
Method in brief: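 HEK293 cells stably expressing human DRD2, pre-treated with PDE inhibitor Ro20-1724 (0.1 mM final) and compound 10 min at room temperature, then stimulated with NKH477 (200nM […]) for 30 min. cAMP read by HTRF (665/620 nm).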

[19] = molecular target: D(2) dopamine receptor (Homo sapiens) (UniProt P14416); assay: Dopamine D2 receptor (DRD2) small molecule antagonists, cell-based qHTS assay (AID 1963595; active means well fitted inhibition curve with a large enough effect in the signal ratio in the repeat runs, with a control signal flat; the % refers to the signal ratio)
Method in brief: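 DRD2-HEK293; 0.1 mM Ro20-1724; cpd 10 min RT; NKH477 200 nM + quinpirole 12 nM, 30 min RT; HTRF cAMP (cAMP-d2/anti-cAMP cryptate), 665/620 nm ratio after 1 h.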

SMILES | Potency [1] | Potency [2] | Potency [3] | outcome [4] | outcome [5] | Potency [6] | Potency [7] | Potency [8] | Potency [9] | Potency [10] | Potency [11] | Potency [12] | Potency [13] | Potency [14] | Potency [15] | Potency [16] | Potency [17] | Potency [18] | Potency [19]
Nc1c2c(nc3ccccc13)CCCC2O (stereo unspecified) | inactive | inactive | inactive | inactive | inactive | inactive | inactive | inactive | inactive | inactive | inactive | inactive | inactive | inactive | inactive | inactive | inactive | inactive | 
CN(C)C(=O)CNC(=O)Cc1ccccc1 | inactive | inactive | inactive | inactive | inactive | inactive | inactive | inactive | inactive | inactive | inactive | inactive | inactive | inactive | inactive | inactive | inactive | inactive | inactive
O=C(O)C1CCC1 | inactive | inactive | inactive | inactive | inactive | inactive | inactive | inactive | inactive | inactive | inactive | inactive | inactive | inactive | inactive | inactive |  | inactive | 
CN1Cc2cc(C(=O)N3CCC(C4CCNCC4)CC3)ccc2N[C@@H](CC(=O)O)C1=O | inactive | inactive | inactive | inactive | inactive | inactive | inactive | inactive | inactive | inactive | inactive | inactive | 1.63 µM (active) | inactive | inactive | inactive | inactive | inactive | inactive
COc1ccc(C)cc1[N+](=O)[O-] | inactive | inactive | inactive | inactive | inactive | inactive | inactive | inactive | inactive | inactive | inactive | inactive | inactive | inactive | inactive |  | inactive | inactive | 
CCCCOC(=O)CC | inactive | inactive | inactive | inactive | inactive | inactive | inactive | inactive | inactive | inactive | inactive | inactive |  | inactive | inactive | inactive | inactive | inactive | inactive
CC(=O)Nc1ccc(OCC(O)CNC(C)C)cc1 (stereo unspecified) | inactive | inactive | inactive | inactive | inactive | inactive | inactive | inactive | inactive | inactive | inactive | inactive | inactive | inactive | inactive | inactive |  | inactive | inactive
